The entries come from a sample that favours hits as a whole.
FBPA Giardia inh – qHTS Assay for Inhibitors of Fructose-1,6-bisphosphate Aldolase from Giardia Lamblia | hit rate 0.71% among 290,000 | purified Giardia FBPA | Potency, µM (doses to about 59.6 µM), for the others: at the top dose activity, negative = inhibition, actives largely listed as inhibitors; also: potency is read from the fitted curve at half-maximal effect; % is scaled to controls: 0 for no effect and ±100 for the full control effect; nearly all actives have a fitted effect of over 55% in size
Target sequence (A8B2U2 whole entry, looked up): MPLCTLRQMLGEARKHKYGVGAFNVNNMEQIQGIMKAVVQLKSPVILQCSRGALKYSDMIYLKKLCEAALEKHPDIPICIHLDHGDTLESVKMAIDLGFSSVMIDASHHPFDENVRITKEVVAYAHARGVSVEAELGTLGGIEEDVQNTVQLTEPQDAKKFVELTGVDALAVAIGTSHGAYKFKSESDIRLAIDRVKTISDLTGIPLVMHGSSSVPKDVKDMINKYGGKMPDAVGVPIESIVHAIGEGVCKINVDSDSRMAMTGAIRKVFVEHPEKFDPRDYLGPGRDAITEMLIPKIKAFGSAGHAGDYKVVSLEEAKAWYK
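40 nM FBPA preincubated 10 min at RT with compound (up to 57.5 uM final), then substrate plus GAPDH/TPI/NAD/arsenate coupling and diaphorase/resazurin added. Fluorescence read after 20 min at RT, 525/598 nm.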
Shiga toxin inh – A qHTS for Small Molecule Inhibitors of Shiga Toxin | hit rate 9.2% among 290,000 | Vero cells, Shiga toxin protein synthesis inhibition reporter | inhibition, % at 38.7 µM; in the data active = inhibition mostly above about 28%, no sharp cut-off; inactive = mostly below about 43%; also: 0% is about no effect
Tb PYK inh – qHTS of Trypanosoma Brucei Inhibitors | TbPYK enzyme, Kinase-Glo Plus ATP luminescence, 45 min | Potency, µM (top dose mostly 76.8 µM), for inactives: top-dose activity, negative = inhibition, actives largely listed as inhibitors | hit rate 0.12% among 410,000 | AID 624173, 2012; also: potency is read from the fitted curve at half-maximal effect; % is scaled to controls: 0 for no effect and ±100 for the full control effect; nearly all actives have a fitted effect of over 50% in size
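Assay buffer: 50 mM TEA pH 7.2, 100 mM KCl, 10 mM MgCl2, 0.05% BSA, 0.01% Tween-20. Pyruvate kinase from T. brucei plus substrate met compound, then ADP (130 uM final). Luminescence was read post 45 min RT.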
LmPK inh – qHTS Assay for Inhibitors of Leishmania Mexicana Pyruvate Kinase (LmPK). purified LmPK, Kinase-Glo ATP luminescence, 1 h. Potency, µM (doses to about 57.5 µM), inactives show at the highest dose activity change, negative = inhibition, actives largely listed as inhibitors. hit rate 0.37% among 290,000. AID 1721, 2009; also: potency is read from the fitted curve at half-maximal effect; % is scaled to controls: 0 for no effect and ±100 for the full control effect
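Kinase-Glo luminescence read after 1 h RT reaction of 0.1 nM LmPK with 0.5 mM PEP and 0.1 mM ADP. Activity scaled between uninhibited and enzyme-free controls.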
Sm TGR inh – qHTS Assay for the Inhibitors of Schistosoma Mansoni Peroxiredoxins. Schistosoma mansoni thioredoxin glutathione reductase (TGR), Q962Y6. purified TGR, DTNB reduction, TNB absorbance 405 nm. Potency, µM (series often up to 114 µM), without a hit: at the top dose activity change, negative = inhibition, actives largely listed as inhibitors. hit rate 3% among 360,000. AID 485364, 2010; also: potency is read from the fitted curve at half-maximal effect; % is scaled to controls: 0 for no effect and ±100 for the full control effect; nearly all actives have a fitted effect of over 60% in size
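First, TGR (20 nM dispensed) and NADPH were mixed with compound. Second, a 15 min room-temperature incubation followed. Third, further NADPH and then DTNB were added to start the reaction. Finally, TNB absorbance was monitored kinetically.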
Cycloheximide cs – Cycloheximide Counterscreen for Small Molecule Inhibitors of Shiga Toxin; cell reporter, cycloheximide protein synthesis inhibition counterscreen; max response, %; hit rate 12% among 300,000; AID 2314, 2010; in the data active = max response mostly above about 13%, no sharp cut-off; inactive = mostly below about 14%; also: read at 38.3 µM for the half of the compounds with a filed dose; 0% is about no effect
* = called active by the depositor; ? = inconclusive; · = no result shown; [ ] = dose if it differs, or a comment. Unless noted, calls follow the shape of the dose curve; as a rule, active = well fitted curve in the direction sought with a large enough effect; inconclusive = small, poorly fitted or top-dose-only effect, or another doubt; inactive = no such curve, though single readings can be large; an effect the other way counts as inactive or inconclusive.

SMILES	FBPA Giardia inh	Shiga toxin inh	Tb PYK inh	LmPK inh	Sm TGR inh	Cycloheximide cs
O=C(Cn1cnc2c(oc3ccccc32)c1=O)Nc1ccc(F)cc1F	·	·	2%	·	-15%	·
Cc1ccc2nc(CSc3nc(C)cc(C)c3C#N)[nH]c2c1	-5%	72	1%	-1%	-18%	46*
Cc1csc(SCC(=O)Nc2ccccc2C)n1	·	·	2%	·	4%	·
CCOc1cc(/C=N/NC(=O)c2c(-c3ccccc3)noc2C)ccc1O	0%	3	-8%	6%	6%	3
O=C(c1cc(COc2ccc(F)cc2F)on1)N1CCN(C(=O)c2ccco2)CC1	·	-5	-3%	-11%	25µM*	8
COc1cc(C2Nc3cccc4cccc(c34)N2)cc(OC)c1OC(C)=O	?	-11	-15%	-1%	8.9µM*	0
Cc1cc(NC(=O)Nc2ccccc2F)ccc1Br	-6%	77*	-4%	-14%	17%	55*
CN1C(=O)c2c(sc3c2CCCC3)NC1c1ccccc1O (configuration not stated)	?	49*	·	1%	?	19*
CCC1CCCCN1C(=O)COC(=O)c1cc(=O)[nH]c2ccccc12 (configuration not stated)	·	·	4%	·	·	·
CCN1/C(=C2\C(=O)N(C)C(=S)N2c2ccccc2)C=Cc2ccccc21	-9%	-7	?	18µM*	-15%	-3
CC1=C(C(=O)Nc2ccc(Cl)cc2)C(C(C)C)n2nc(SCc3ccc(Cl)cc3)nc2N1 (configuration not stated)	·	·	1%	·	1%	·
O=C(COC(=O)CNC(=O)c1sc2ccccc2c1Cl)NC1CCS(=O)(=O)C1 (configuration not stated)	·	·	3%	·	0%	·
Cc1cnn(-c2cc(Oc3ccccc3)ncn2)c1	3%	112*	3%	-4%	8%	52*
Cn1c(SCC(=O)N2CCCCCC2)nnc1-c1ccco1	-2%	52	2%	-1%	-14%	0
COc1ccc(N=CC2=C(O)c3ccccc3C2=O)cc1	2%	107*	-20%	3.2µM*	2%	24*
CCOC(=O)c1ccc(NC(=O)c2cc(F)c(F)cc2Cl)cc1	-4%	48	0%	0%	1%	18*
COC(=O)c1ccccc1-c1ccc(C(c2c(C)[nH][nH]c2=O)c2c(C)[nH][nH]c2=O)o1	4%	16	-7%	6%	-1%	13
O=C(Nc1nnc(-c2ccco2)s1)C1CC1	5%	31*	-11%	-4%	45µM*	23*
CC1CCCN(C(=O)/C(=C/c2ccco2)NC(=O)c2ccccc2)C1 (configuration not stated)	-5%	1	-16%	9%	-27%	-2
C/C(CC(=O)Nc1cc(C)ccn1)=N\NC(=O)c1cccc(C)c1O	·	69*	1%	4%	4%	26*
Cc1ccc(S(C)(=O)=NS(=O)(=O)c2cccc3nsnc23)cc1 (configuration not stated)	4%	11	2%	3%	-4%	1
CCCCC(=O)NC1(C(F)(F)F)C(=O)N(CC(C)C)C2=C1C(=O)CC(C)(C)C2 (configuration not stated)	8%	44*	1%	0%	6%	30
CCn1c(C(=O)NCc2ccc(C)cc2)cc2sc(Cl)cc21	·	·	-3%	·	10%	·
Cc1sc(=NC(=O)c2ccco2)n(C)c1-c1ccc(F)cc1	-1%	126*	1%	-3%	-1%	44*
O=C(Nc1cccc([N+](=O)[O-])c1)c1ccc([N+](=O)[O-])o1	·	·	7%	·	·	·
SMILES	FBPA Giardia inh	Shiga toxin inh	Tb PYK inh	LmPK inh	Sm TGR inh	Cycloheximide cs
CCn1c(SCC(=O)Nc2ccc3c(c2)OCO3)nc2c1c(=O)n(C)c(=O)n2C	2%	-3	-5%	1%	7%	12
CCOC(=O)CN(C(=O)CSc1nnc(-c2cccc(OC)c2)o1)c1ccc(F)cc1	-10%	32	9%	-3%	-2%	15*
Nc1c(C(=O)c2ccccc2)sc2nsc(SCCN3CCCC3)c12	1%	104*	-2%	-5%	40µM*	40*
Cc1nc2ccc(N)cc2s1	-14%	-3	-4%	-2%	-1%	-1
C/C(=N\NC(=S)NCc1ccccc1)c1ccc2c(c1)OCCO2	0%	93*	0%	12%	-1%	18
CCCOc1ccc(/C=N/NC(=S)Nc2ccccc2[N+](=O)[O-])c(O)c1	23%	75*	1%	4%	-2%	93*
C#CCOCCOCCOCCNc1nc(N2CCN(C(=O)CCCCCCCCCCNC(=O)[C@H](CCCCN)n3cc(C)nn3)CC2)nc(N2CCN(C(=O)CCCCCCCCCCNC(=O)[C@@H]([C@H](C)CC)n3cc(CCCCCN)nn3)CC2)n1	·	·	·	·	25µM*	·
CCOc1ccc(S(=O)(=O)Nc2cc3c(C(=O)OCc4ccccc4)c(C)oc3c3ccccc23)cc1	·	·	-4%	·	-27%	·
CCOC(=O)c1c(C)oc2c1c(C=NCc1ccccn1)c(O)c1ccccc12	?	47*	-5%	4%	?	29*
CNC(=O)c1c(NC(=O)c2ccco2)sc2c1CCCC2	·	32	-1%	-4%	-21%	29*
Cc1cc(C)nc(-n2nc(C)c(Sc3ccc(F)cc3)c2N)n1	-9%	100*	?	-18%	-27%	39*
O=c1c2c([nH]c3ccccc13)C(=C1CCCC1)CC2	1%	-8	3%	0%	13µM*	1
O=C(CN1C(=O)NC2(CCc3ccccc32)C1=O)NCc1cccc(C(F)(F)F)c1 (configuration not stated)	·	·	9%	·	·	·
O=C(c1ccc(F)cc1)N1CCC(c2nc(-c3ccc(S(=O)(=O)N4CCCC4)cc3)no2)CC1	·	·	-11%	·	6%	·
CCC(C)c1ccc(NC(=O)NCc2cccnc2)cc1 (configuration not stated)	-7%	14	1%	-9%	8%	26*
NC(=O)C1CCN(C(=S)c2ccc(-c3ccc(Br)cc3)o2)CC1	3.5µM*	78*	?	-4%	-29%	37*
Cc1ccc(NC(=O)Cn2c(=O)n(CCC(=O)NCc3ccccc3Cl)c(=O)c3ccccc32)cc1	·	·	2%	·	7%	·
CCCCn1c(N)c(N(CCOC)C(=O)COC(=O)c2cc(CCC)c(C)s2)c(=O)[nH]c1=O	·	·	0%	·	0%	·
Cc1cc(=O)c(C(=O)N[C@@H](C(=O)N[C@@H]2C(=O)N3C(C(=O)O)=C(CSc4nnnn4C)CS[C@H]23)c2ccc(O)cc2)c[nH]1	·	·	-12%	·	·	·
O=C(O)c1ccc(/C=N/NC(=O)c2ccc(F)cc2)cc1	-11%	7	-2%	1%	6%	16
O=C(c1ccco1)N1CCN(C(=O)c2sccc2-c2ccccc2)CC1	9%	1	-9%	2%	40µM*	-2
